The record followed here is PubChem BioAssay.

Experiment [1] is described as follows: inhibitors of TNFa-induced NFkB p65 translocation, primary screen, imaging, HUVEC, MLSMR starter and 10KST1 sets (AID 438;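 active means inhibition above 20% together with a positive visual image hit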;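 further: compound added about 3h40 before a 20 min TNFalpha stimulation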;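 on inhibition: signal is the nuclear over cytoplasmic p65 intensity ratio per well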). Particulars: HUVEC TNFa-induced p65 nuclear translocation; cell count: measured here: nuclei count (cytotoxicity indicator), at 2.08 µM; inhibition: at 2 µM, stronger effect = higher value, 0% TNFa-plus-vehicle, 100% no-TNFa wells.
A short description of experiment [2]: inhibitors of mutant huntingtin aggregation, primary screen, imaging, exon1htt(103Q)mCFP cells, high-content imaging (AID 483;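 active means visual image review flags a hit and inhibition of aggregation exceeds 20%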;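 further: compound exposure lasted 3 days before fixation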;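 on nuclei count: percent of the per-plate median nuclei count of sample wells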). Particulars: exon1htt(103Q)mCFP cell line, aggregate imaging, at 2 µM; inhibition of aggregation: stronger effect = higher value; nuclei count: measured here: cell count, toxicity.
Experiment [3] is described as follows: inhibitors of E-selectin induction by TNFa, primary screen, imaging, HUVEC, immunofluorescence, MLSMR starter and 10KST1 sets (AID 487;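 active means visually confirmed hit in the image check and inhibition above 20%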;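 on inhibition: signal is fraction of cell area covered by stained E-selectin grains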;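 on nuclei count: 100% = median nuclei count of all wells on the same plate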). As to conditions: HUVEC TNFalpha-induced E-selectin immunofluorescence imaging, at 2 µM; inhibition: stronger effect = higher value; nuclei count: measured here: cell number, toxicity.
Experiment [4] has as its target Voltage-gated potassium channel subunit beta-2 (Rattus norvegicus) (UniProt P62483). Put plainly: KvBeta enzyme negative modulators, primary screen, biochemical, NADPH fluorescence (AID 622;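 active means fluorescence slope higher than the sample average by over 3 SD, cut at about -0.22 in these data, passing the limit was not always enough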;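 further: slope of raw intensity against log time taken from 70 to 1610 s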). Particulars: recombinant KvBeta, 4-cyanobenzaldehyde reduction, at 10 µM, stronger effect = higher value.
Experiment [5] shares this target. Put plainly: KvBeta positive modulators, primary screen, biochemical, NADPH fluorescence (AID 623).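 Further: fluorescence intensity change per second fitted from 20 to 320 s.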 Particulars: Recombinant KvBeta, NADPH fluorescence decrease slope, 10 min; at 10 µM; stronger effect = lower value.
For experiment [6], the target named is Alpha-2C adrenergic receptor (Homo sapiens) (UniProt P18825). Put plainly: modulators of alpha2C/GIRK thallium flux, primary screen, cell-based, HEK293 alpha2C/GIRK1/2 (AID 624;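 active means fluorescence slope after compound addition differing from the mean of all screened samples at 99.7% confidence, in either direction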;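 further: slope of fluorescence ratio to pre-addition baseline per second over 15 to 24 s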). Particulars: thallium flux BTC fluorescence, at 10 µM, actives lie on both sides.
Experiment [7] is described as follows: inhibitors of Sendai virus-induced IRF3 signaling, primary screen, TLR/RLR signaling modifier project, cell-based, Sendai virus stimulus, luciferase, 10K MLSCN set (AID 602276;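 active means inhibition at or above 50% at 10 µM; inactive means inhibition below 50%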;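 further: firefly luciferase from ISG56 promoter only with Renilla not read in this screen; 0% = Sendai virus plus DMSO and 100% = medium plus DMSO without virus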). Particulars: HEK293 RL24 IRF3 luciferase reporter, at 10 µM, stronger effect = higher value. In general terms: In a reporter assay the amount or activity of a reporter protein is the signal.
A short description of experiment [8]: inhibitors of poly I:C-induced TLR3 signaling, primary screen, cell-based, poly I:C stimulus, luciferase, 10K MLSCN set (AID 602277;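 active means inhibition of the reporter signal at or above 50%; inactive means inhibition below 50%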). As to conditions: HEK293-TLR3 RL24 IRF3 luciferase reporter, at 10 µM, stronger effect = higher value.

As usually defined, the inhibition is the relative decrease from the control value, in per cent.

SMILES strings stand for the structures. The source made the active and inactive calls.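 How the source made its calls, unless noted: active means NADPH fluorescence slope more negative than the mean of all samples by about 3 SD, 99.7% confidence; inactive means the rest.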

Chain of Alpha-2C adrenergic receptor (Homo sapiens) (P18825 whole entry, looked up): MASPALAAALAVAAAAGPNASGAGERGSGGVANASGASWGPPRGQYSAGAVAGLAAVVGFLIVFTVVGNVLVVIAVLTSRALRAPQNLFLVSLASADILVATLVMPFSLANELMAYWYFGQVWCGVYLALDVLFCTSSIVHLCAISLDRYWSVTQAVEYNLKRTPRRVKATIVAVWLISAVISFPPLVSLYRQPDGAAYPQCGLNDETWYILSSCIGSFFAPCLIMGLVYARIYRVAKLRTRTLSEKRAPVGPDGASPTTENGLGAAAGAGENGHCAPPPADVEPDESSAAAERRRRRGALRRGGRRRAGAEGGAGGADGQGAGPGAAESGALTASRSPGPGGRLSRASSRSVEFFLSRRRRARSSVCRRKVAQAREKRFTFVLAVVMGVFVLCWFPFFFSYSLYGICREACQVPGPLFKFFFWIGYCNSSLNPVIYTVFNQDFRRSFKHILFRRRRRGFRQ
Chain of Voltage-gated potassium channel subunit beta-2 (Rattus norvegicus) (P62483 whole entry, looked up): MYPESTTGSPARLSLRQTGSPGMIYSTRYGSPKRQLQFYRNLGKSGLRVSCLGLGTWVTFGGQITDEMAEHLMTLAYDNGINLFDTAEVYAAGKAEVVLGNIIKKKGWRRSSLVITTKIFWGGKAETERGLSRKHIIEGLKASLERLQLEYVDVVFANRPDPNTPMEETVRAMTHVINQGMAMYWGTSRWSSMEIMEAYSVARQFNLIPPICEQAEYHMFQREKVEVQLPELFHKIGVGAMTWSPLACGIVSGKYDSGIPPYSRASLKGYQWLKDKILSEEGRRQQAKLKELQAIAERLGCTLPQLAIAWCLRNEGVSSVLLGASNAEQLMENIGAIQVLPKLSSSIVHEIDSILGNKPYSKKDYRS

Take `CN(C(=O)Cn1c(=O)n(CCCCC(=O)NC2CCCC2)c(=O)c2ccccc21)C1CCCCC1`: the cell count in experiment [1] amounted to 347. The inhibition is -1.2% (inactive) in experiment [1], -15.5% (inactive) in experiment [3], 16.4% (inactive) in experiment [7] and 25.2% (inactive) in experiment [8]. Also, in experiment [2], the inhibition of aggregation was -6.6% (inactive). Further, the figures for the nuclei count in experiment [2] and in experiment [3] were 107% and 117%, respectively. In experiment [4], the fluorescence slope is -0.478 (inactive). Also, in experiment [5], the NADPH fluorescence slope is 1.3e-07 (inactive). Also, in experiment [6], the slope was 0.00575 (inactive).
Turning to `COc1ccc(-c2nnc(SCC(=O)c3cc(C)n(Cc4cccs4)c3C)o2)cc1`, in experiment [1], the cell count was 497. The inhibition in experiment [1] is -13.7% (inactive); in experiment [3], -129% (inactive); in experiment [7], -5.7% (inactive); in experiment [8], -11.8% (inactive). Besides, the inhibition of aggregation in experiment [2] was -13.1% (inactive). Besides, the nuclei count in experiment [2] amounted to 97.7%; in experiment [3], 161%. Moreover, in experiment [4], the fluorescence slope is -0.559 (inactive). In experiment [5], the NADPH fluorescence slope was 5.5e-05 (inactive). The slope in experiment [6] is 0.00615 (inactive).
In the case of `COc1ccccc1NC(=O)CSc1nnnn1-c1ccc2c(c1)OCO2`, the cell count in experiment [1] came out at 349. The inhibition in experiment [1] was -9.4% (inactive); in experiment [3], -122% (inactive); in experiment [7], 12.2% (inactive); in experiment [8], 26.1% (inactive). Also, the inhibition of aggregation in experiment [2] is 21.1% (inactive). The nuclei count in experiment [2] is 88.6%; in experiment [3], 104%. In addition, in experiment [4], the fluorescence slope is -0.487 (inactive). The NADPH fluorescence slope in experiment [5] is 3.9e-05 (inactive). Moreover, in experiment [6], the slope was 0.00668 (inactive).
On to `Cc1cc(Nc2ccc(N3CCC(C)CC3)cc2)n2ncnc2n1`, for which the cell count in experiment [1] was 426. Moreover, the inhibition in experiment [1] was -2.4% (inactive); in experiment [3], -18.3% (inactive); in experiment [7] it was -6.44% (inactive); in experiment [8] it was -3.16% (inactive). Moreover, the inhibition of aggregation in experiment [2] was 6% (inactive). Besides, the nuclei count turned out to be 103% in experiment [2] and 115% in experiment [3]. Moreover, the fluorescence slope in experiment [4] was -0.602 (inactive). Further, the NADPH fluorescence slope in experiment [5] is 7e-05 (inactive). Besides, in experiment [6], the slope is 0.00396 (inactive).
`COc1ccc(C)cc1NC(=O)C1CCN(S(=O)(=O)c2cccc3cccnc23)CC1`: in experiment [1], the cell count was determined as 539. Moreover, the inhibition in experiment [1] is -6.5% (inactive); in experiment [3], -6.8% (inactive); in experiment [7], 14.3% (inactive); in experiment [8] it was 30.4% (inactive). For the same molecule, the inhibition of aggregation in experiment [2] is 13.2% (inactive). Moreover, the nuclei count in experiment [2] was determined as 76.6%; in experiment [3] it was 106%. For the same molecule, the fluorescence slope in experiment [4] was -0.535 (inactive). In addition, in experiment [5], the NADPH fluorescence slope was -4.1e-05 (inactive). Further, the slope in experiment [6] was 0.00559 (inactive).
For the molecule `CC(C)Cn1c(N)c(C(=O)NCc2cccs2)c2nc3ccccc3nc21`, the cell count in experiment [1] came to 250. Also, the inhibition in experiment [1] was -2.4% (inactive); in experiment [3] it was -1.8% (inactive); in experiment [7], 14.5% (inactive); in experiment [8] it was -0.686% (inactive). In experiment [2], the inhibition of aggregation was -3.1% (inactive). The nuclei count in experiment [2] came to 68.4%; in experiment [3], 97.2%. The fluorescence slope in experiment [4] is -0.474 (inactive). Further, in experiment [5], the NADPH fluorescence slope was 7.5e-06 (inactive). The slope in experiment [6] was 0.00389 (inactive).
For `C=CCNC(=O)CSc1nc2sc(C)c(C)c2c(=O)[nH]1`, the cell count in experiment [1] came out at 590. In addition, the inhibition in experiment [1] was -3.4% (inactive); in experiment [3] it was 5.1% (inactive); in experiment [7], 9.71% (inactive); in experiment [8] it was 21.7% (inactive). Further, the inhibition of aggregation in experiment [2] is 13.2% (inactive). In addition, the nuclei count in experiment [2] was found to be 91.2%; in experiment [3] it was 112%. Also, in experiment [4], the fluorescence slope is -0.556 (inactive). The NADPH fluorescence slope in experiment [5] is -3.3e-05 (inactive). In addition, the slope in experiment [6] was 0.00731 (inactive).
As to `O=c1cc(CSc2ccccn2)c2ccccc2[nH]1`, in experiment [1], the cell count is 446. The inhibition in experiment [1] was 1.4% (inactive); in experiment [3], -59.6% (inactive); in experiment [7] it was 10.1% (inactive); in experiment [8], 18.8% (inactive). Further, the inhibition of aggregation in experiment [2] was 9.1% (inactive). Also, the nuclei count is 74.9% in experiment [2] and 128% in experiment [3]. The fluorescence slope in experiment [4] was -0.578 (inactive). Further, the NADPH fluorescence slope in experiment [5] is -3e-05 (inactive). Besides, the slope in experiment [6] was 0.00572 (inactive).
Consider `CC(C)CNC(=O)c1ccccc1NC(=O)c1ccc(CN2CCOCC2)cc1`, for which the cell count in experiment [1] stood at 729. Moreover, the inhibition is 5.7% (inactive) in experiment [1], -11% (inactive) in experiment [3], 1.28% (inactive) in experiment [7] and 14.5% (inactive) in experiment [8]. In addition, the inhibition of aggregation in experiment [2] was 4% (inactive). Besides, the results for the nuclei count in experiment [2] and in experiment [3] were 93.4% and 111%, respectively. In experiment [4], the fluorescence slope was -0.473 (inactive). The NADPH fluorescence slope in experiment [5] is -5.1e-05 (inactive). For the same molecule, the slope in experiment [6] is 0.00594 (inactive).
As for `CCc1nnc(NC(=O)c2ccc(COc3ccccc3)o2)s1`, the cell count in experiment [1] turned out to be 736. Besides, the inhibition in experiment [1] was -49% (inactive); in experiment [3], -18.9% (inactive); in experiment [7], -7.49% (inactive); in experiment [8] it was 3.46% (inactive). Besides, the inhibition of aggregation in experiment [2] is -1.8% (inactive). The nuclei count stood at 101% in experiment [2] and 102% in experiment [3]. Besides, in experiment [4], the fluorescence slope is -0.519 (inactive). Further, in experiment [5], the NADPH fluorescence slope is -2.5e-05 (inactive). In addition, in experiment [6], the slope is 0.00512 (inactive).
In the case of `CSc1nc(C)cc(Oc2ccc(=O)n(C)n2)n1`, in experiment [1], the cell count was 380. Moreover, the inhibition is -0.7% (inactive) in experiment [1], -30.2% (inactive) in experiment [3], 1.26% (inactive) in experiment [7] and 22.5% (inactive) in experiment [8]. Moreover, the inhibition of aggregation in experiment [2] is 1.1% (inactive). In addition, the nuclei count was 101% in experiment [2] and 109% in experiment [3]. The fluorescence slope in experiment [4] is -0.478 (inactive). The NADPH fluorescence slope in experiment [5] is -4.2e-06 (inactive). The slope in experiment [6] is 0.00506 (inactive).
As to `O=c1c2cc(Cl)ccc2[nH]c(=S)n1Cc1ccco1`, the cell count in experiment [1] was 439. Further, the inhibition was 5.3% (inactive) in experiment [1], -36.1% (inactive) in experiment [3], 9.24% (inactive) in experiment [7] and 20.2% (inactive) in experiment [8]. Further, in experiment [2], the inhibition of aggregation is 13.5% (inactive). Also, the nuclei count in experiment [2] was 89.7%; in experiment [3], 102%. In experiment [4], the fluorescence slope is -0.597 (inactive). Also, the NADPH fluorescence slope in experiment [5] is -4.8e-05 (inactive). Also, the slope in experiment [6] was 0.00334 (inactive).
Consider `Cc1ccc(N(CC(=O)NCC2CCCO2)S(C)(=O)=O)cc1Cl` (centres undefined), for which, in experiment [1], the cell count came out at 478. The inhibition in experiment [1] was -4.5% (inactive); in experiment [3] it was -59.9% (inactive); in experiment [7] it was 23.8% (inactive); in experiment [8], 12.4% (inactive). For the same molecule, the inhibition of aggregation in experiment [2] was 0.2% (inactive). The nuclei count came to 114% in experiment [2] and 121% in experiment [3]. The fluorescence slope in experiment [4] was -0.292 (inactive). In experiment [5], the NADPH fluorescence slope was -1.4e-05 (inactive). In experiment [6], the slope was 0.00598 (inactive).
Turning to `COC(=O)c1cccc(Oc2nc3c(c(=O)n(C)c(=O)n3C)n2C(C)C)c1`, in experiment [1], the cell count was found to be 668. The inhibition in experiment [1] was -5.8% (inactive); in experiment [3] it was -55.6% (inactive); in experiment [7] it was 15% (inactive); in experiment [8], 28.3% (inactive). Further, the inhibition of aggregation in experiment [2] is 3.9% (inactive). The nuclei count in experiment [2] was 102%; in experiment [3], 106%. In addition, the fluorescence slope in experiment [4] is -0.436 (inactive). Moreover, in experiment [5], the NADPH fluorescence slope was -3.6e-05 (inactive). Further, the slope in experiment [6] was 0.00584 (inactive).
